Measured values published in PubChem BioAssay AID1445 (SRMLSC, 2008).
The campaign covered roughly 220,000 compounds. About 910 (0.41%) were called active.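 How the source made its calls: active means primary inhibition above the hit cutoff, then over 50% inhibition at one or more dose response concentrations (cut at about 23% in these data, passing the limit was not always enough); inconclusive means conflicting primary data, or primary hits not chosen for dose response; inactive means low primary inhibition, or under 50% at every dose.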 What follows is part of a selection rich in actives, with near analogues and random picks from the rest. Results with a measured potency or affinity are listed apart.

molecular target: Aminopeptidase N (Plasmodium falciparum (isolate 3D7)) (UniProt O96935); assay: P. falciparum M1AAP inhibitors, biochemical, fluorogenic H-Leu-NHMec substrate, 1536-well (AID 1445); conditions: recombinant M1AAP, H-Leu-NHMec fluorogenic kinetic assay; at 30 µM, active compounds read high unless noted;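 further: plate controls were DMSO full reaction for no effect and no enzyme background for full effect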
Sequence (O96935 whole entry, looked up): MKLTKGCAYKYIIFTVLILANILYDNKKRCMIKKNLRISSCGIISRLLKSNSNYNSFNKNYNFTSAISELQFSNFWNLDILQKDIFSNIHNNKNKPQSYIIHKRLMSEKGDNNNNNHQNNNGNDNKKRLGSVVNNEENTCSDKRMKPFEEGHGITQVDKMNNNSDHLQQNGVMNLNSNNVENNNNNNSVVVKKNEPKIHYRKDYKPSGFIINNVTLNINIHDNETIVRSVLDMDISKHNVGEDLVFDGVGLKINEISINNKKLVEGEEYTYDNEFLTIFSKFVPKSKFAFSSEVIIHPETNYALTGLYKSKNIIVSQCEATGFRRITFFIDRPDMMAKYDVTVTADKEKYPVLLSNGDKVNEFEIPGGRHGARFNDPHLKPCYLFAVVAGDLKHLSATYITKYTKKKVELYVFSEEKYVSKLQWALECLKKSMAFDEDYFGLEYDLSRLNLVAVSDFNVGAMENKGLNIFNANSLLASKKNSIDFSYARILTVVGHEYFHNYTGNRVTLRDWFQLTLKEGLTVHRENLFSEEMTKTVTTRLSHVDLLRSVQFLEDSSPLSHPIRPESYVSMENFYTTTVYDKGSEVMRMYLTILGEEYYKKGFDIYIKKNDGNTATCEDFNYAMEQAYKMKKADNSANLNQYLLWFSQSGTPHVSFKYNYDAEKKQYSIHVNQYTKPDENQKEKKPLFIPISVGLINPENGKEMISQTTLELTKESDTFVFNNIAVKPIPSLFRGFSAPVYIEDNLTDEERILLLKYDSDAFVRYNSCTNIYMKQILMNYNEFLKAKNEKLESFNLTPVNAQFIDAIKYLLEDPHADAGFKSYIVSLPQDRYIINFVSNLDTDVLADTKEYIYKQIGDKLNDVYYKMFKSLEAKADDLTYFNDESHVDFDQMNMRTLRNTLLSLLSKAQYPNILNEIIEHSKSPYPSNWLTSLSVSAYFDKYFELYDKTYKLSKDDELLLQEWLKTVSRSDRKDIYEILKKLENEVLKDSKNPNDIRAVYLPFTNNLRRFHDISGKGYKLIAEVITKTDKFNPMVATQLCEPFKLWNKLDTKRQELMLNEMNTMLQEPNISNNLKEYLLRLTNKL

Row | SMILES | inhibition
1 | COc1cccc(Cn2cnc3c(NS(=O)(=O)c4ccc(Cl)cc4)c(C)c(C)cc32)c1 | 7.11% (inactive)
2 | COc1ccccc1NS(=O)(=O)c1ccc(O)c(C(=O)OCC(=O)Nc2ccccc2F)c1 | -2.66% (inactive)
3 | CC1CCc2cccc3c2N1c1cc(C#N)c(C#N)cc1O3 (centres undefined) | -3.31% (inactive)
4 | CCc1nnc(NC(=O)CSc2nnc(CNc3cccc(C)c3)n2-c2ccccc2)s1 | 0.64% (inactive)
5 | Cn1cc([N+](=O)[O-])c(C(=O)NNC(=O)c2ccc([N+](=O)[O-])cc2)n1 | 1.97% (inactive)
6 | Cc1ccc(SCC(=O)c2ccc[nH]2)cc1 | 2.44% (inactive)
7 | N#CC1=C(N)C2=CCCC[C@H]2[C@H](c2ccc(Br)cc2)C1(C#N)C#N | 1.37% (inactive)
8 | CC1(C)Oc2ccc3ccc(=O)oc3c2-c2cn[nH]c21 | 26.5% (active)
9 | CCOC(=O)C(=O)c1c(-c2ccc(C)cc2)nc2ccccn12 | 10.6% (inactive)
10 | CCC1=NN2C(=N)/C(=C\c3cccn3-c3cccc(Cl)c3)C(=O)N=C2S1 | 7.8% (inactive)
11 | COc1ccc(NC(=O)C2OC3OC(C)(C)OC3C3OC(C)(C)OC23)cc1 (centres undefined) | 6.98% (inactive)
12 | OCCC1CN(Cc2nc(-c3ccccc3)cs2)CCN1CCc1ccccc1 (centres undefined) | 7.68% (inactive)
13 | O=C(O)c1cccc(S(=O)(=O)Nc2ccccc2Cl)c1 | 0.86% (inactive)
14 | COc1ccc(CCNC(=O)[C@@H](NC(=O)c2ccccc2F)C(C)C)cc1OC | 0.88% (inactive)
15 | O=C(O)c1ccc(-c2nc3ccccc3s2)o1 | -2.11% (inactive)
16 | CC(=O)Oc1c(-c2ccco2)oc2ccccc2c1=O | 30.4% (inactive)
17 | COc1ccc(N(CC(=O)Nc2ccccc2C(=O)NCc2ccco2)S(C)(=O)=O)cc1 | 3.79% (inactive)
18 | CCc1nnc(NS(=O)(=O)c2ccc(NC(=S)NC(=O)c3ccc(Br)cc3)cc2)s1 | 21.6% (inactive)
19 | Cc1[nH]nc2c1C(c1ccc(-c3ccc(Cl)cc3)o1)C(C#N)=C(N)O2 (centres undefined) | -0.1% (inactive)
20 | O=C(CSc1nnc(-c2ccccc2)n1Cc1ccccc1)NNC(=O)c1ccccc1O | 16.1% (inactive)
21 | Cc1c(CCC(=O)O)c(=O)oc2cc3occ(C(C)(C)C)c3cc12 | 12.5% (inactive)
22 | COc1ccc(C(=O)/C(=C\c2sccc2C)c2nc3ccccc3o2)cc1 | 2.1% (inactive)
23 | O=C(COc1ncnc2ccccc12)NCCc1ccccc1 | 1.63% (inactive)
24 | Oc1[nH]c2ccc(Br)cc2c1N=Nc1ccc(C(F)(F)F)cn1 | 4.3% (inactive)

Row | SMILES | inhibition
25 | O=C(N/N=C/c1ccccn1)c1cc(-c2ccccc2)nc2ccccc12 | -10.8% (inactive)
26 | COC(=O)c1ccc(CSc2nc3c(c(=O)n2-c2ccccc2)SCC3)o1 | 5.07% (inactive)
27 | N#Cc1c(NC(=O)CN2CCOCC2)oc(-c2ccccc2)c1-c1ccccc1 | 23.5% (active)
28 | Cc1cc(NS(=O)(=O)c2ccc(NC(=O)CSc3nc4sc(C(=O)O)c(C)c4c(=O)[nH]3)cc2)no1 | 16.3% (inactive)
29 | N#C/C(=C/c1ccc(F)cc1)S(=O)(=O)c1ccccc1 | -4.5% (inactive)
30 | CN(C)c1ccc(NC(=O)c2sc(SCC(=O)Nc3ccc(Br)cc3)nc2N)cc1 | 4.44% (inactive)
31 | Cc1c(N/C=C/C(=O)c2ccc(Cl)cc2)c(=O)n(-c2ccccc2)n1C | 4.02% (inactive)
32 | Cc1cccc(N2C(=O)CCC2=O)n1 | -1.56% (inactive)
33 | COc1ccc(C(=O)N2CCC(n3c(C)nc4cc(F)ccc43)CC2)cc1 | -1.13% (inactive)
34 | COc1ccc(NC(=S)N2CCN(C(=O)C3CCCO3)CC2)c(OC)c1 (centres undefined) | 1.1% (inactive)
35 | O=C(Nc1cccc(O)c1)c1cnn2cccnc12 | 13.6% (inactive)
36 | O=C(COc1ccccc1[N+](=O)[O-])Nc1cccnc1 | 7.9% (inactive)
37 | CN(C)CCCNC(=S)Nc1ccc(Br)cc1 | -1.23% (inactive)
38 | Cc1ccc(C)c(-n2c(SCC(=O)NC(C(=O)O)C(C)C)nnc2-c2cccc(Cl)c2)c1 (centres undefined) | 0.37% (inactive)
39 | CCCn1c2c(c(O)c(C(=O)Nc3ncccc3O)c1=O)CCCC2 | 25.1% (active)
40 | CC(=O)c1ccc(Sc2ccccc2N)c([N+](=O)[O-])c1 | 0.73% (inactive)
41 | COc1ccc(OC)c(S(=O)(=O)N2CCC(C(=O)NCCc3ccc(OC)c(OC)c3)CC2)c1 | -4.37% (inactive)
42 | Cc1sc2ncn(CC(=O)N3CCOCC3)c(=O)c2c1-c1ccccc1 | 22.3% (inactive)
43 | COc1cc(/C=N/NC(=O)C2c3ccccc3Oc3ccccc32)ccc1O | 3.49% (inactive)
44 | O=C(O)COc1ccccc1/C=N/NC(=O)CSc1nnc(SCc2cccc3ccccc23)s1 | 11.9% (inactive)
45 | N#C/C(=C(/O)c1ccc([N+](=O)[O-])cc1)c1nc2ccccc2[nH]1 | 6.69% (inactive)
46 | N#CC(C#N)=C1C=CC=CN1/C(=C\c1ccco1)C(=O)c1ccc(Cl)cc1 | 17.2% (inactive)
47 | Cc1noc(NS(=O)(=O)c2ccc(NC(=O)CSc3n[nH]c(-c4ccccc4)n3)cc2)c1C | 19.9% (inactive)
48 | COC(=O)c1ccc(COc2ccc(/C=C(\C#N)c3nc4ccccc4[nH]3)cc2OC)o1 | 12.6% (inactive)

Row | SMILES | inhibition
49 | Cc1cc2cc(CCNC(=O)c3ccc(S(=O)(=O)N4CCOCC4)cc3)c(=O)[nH]c2cc1C | 0.05% (inactive)
50 | COc1cc(NC(=O)CSc2nnnn2Cc2ccccc2)cc(OC)c1 | -0.13% (inactive)
51 | CN(C(=O)c1c[nH]c(=O)cc1C(F)(F)F)c1ccc(Cl)c(Cl)c1 | -1.25% (inactive)
52 | COc1ccc(N/C(C)=C2/C(=O)C(=O)N(CCO)C2c2ccc(Br)cc2)cc1 (centres undefined) | 7.27% (inactive)
53 | CCOc1ccc(N2CC(C(=O)Nc3ccc(S(=O)(=O)Nc4ncccn4)cc3)CC2=O)cc1 (centres undefined) | 20.6% (inactive)
54 | Cc1sc2ncnc(SCC(=O)N3CCC(c4noc5ccc(F)cc45)CC3)c2c1C | 1.38% (inactive)
55 | O=C(CSc1ccccc1)Nc1ccc(S(=O)(=O)Nc2ncccn2)cc1 | 3.64% (inactive)
56 | Cc1ccc(C(=O)N2CCN(c3ccc(NC(=O)c4cccnc4)cc3)CC2)cc1 | 25.7% (active)
57 | O=C(CSc1nnc(CNc2ccc(Cl)cc2)o1)Nc1nc2ccccc2s1 | -13% (inactive)
58 | CC(C)CN(C(=O)COC(=O)c1ccccc1Sc1ccccc1C#N)C1CCS(=O)(=O)C1 (centres undefined) | -1.64% (inactive)
59 | CCOC(=O)c1cnc(Nc2nc3ccccc3o2)nc1C | 0.38% (inactive)
60 | COc1cc(/C=C2\SC(=S)N(C(C(=O)O)c3ccccc3)C2=O)cc(OC)c1OC (centres undefined) | 18.4% (inactive)
61 | Cc1cccc(C)c1OCC(=O)Nc1cccc(-c2nnc(-c3ccccc3)o2)c1 | 1.97% (inactive)
62 | O=C(N/N=C\c1ccc(-c2ccccc2[N+](=O)[O-])o1)C1COc2ccccc2O1 (centres undefined) | 5.3% (inactive)
63 | S=c1nc(-c2csc3c2CCCC3)[nH][nH]1 | -7.04% (inactive)
64 | Cc1cccc(OCC(=O)N2CCN(C(=O)CCC3CCCC3)CC2)c1 | 22.4% (inactive)
65 | COc1ccccc1NC(=O)CN1CCN(C(=O)c2ccco2)CC1 | 1.53% (inactive)
66 | COC(=O)c1ccc(NC(=O)C2CC2)o1 | -0.61% (inactive)
67 | CN1C(=O)S/C(=C\c2ccccc2OCc2ccc(C(=O)O)cc2)C1=O | 18.7% (inactive)
68 | Cc1oc2c(C)c3oc(=O)c4c(c3cc2c1C)CCC4 | 9.19% (inactive)
69 | C#CCN1C(=O)S/C(=C/c2cc(C)n(CC)c2C)C1=O | 9.33% (inactive)
70 | CCN(CC)c1ccc2c(C)c(CN3CCOCC3)c(=O)oc2c1 | 7.04% (inactive)
71 | Cc1cc(NC(=O)CN2C(=O)NC(C)(c3ccc(OC(F)F)cc3)C2=O)no1 (centres undefined) | 7.82% (inactive)
72 | CCOc1ccc(NC(=O)C/C(N)=N/O)cc1 | -8.44% (inactive)

Row | SMILES | inhibition
73 | CCN1C(=O)/C(=C2\SC(=S)N(CC3CCCO3)C2=O)c2ccccc21 (centres undefined) | 2.68% (inactive)
74 | CCOC(=O)c1ccc(N=c2sc(C(=O)OC)cc(=O)n2Cc2ccc3c(c2)OCO3)cc1 | 4.78% (inactive)
75 | CC1CCCCC1NC(=O)CSc1nnnn1-c1ccccc1 (centres undefined) | 2.02% (inactive)
76 | Cc1cc(C)cc(NC(=O)C(OC(=O)c2cccs2)c2ccccc2)c1 (centres undefined) | 3.45% (inactive)
77 | COc1ccc(-n2c(=O)c3c4c(sc3n(CC(N)=O)c2=O)CCCCC4)cc1 | 4.45% (inactive)
78 | CCNS(=O)(=O)c1ccc(CCC(=O)Nc2ccccc2)cc1 | 3.88% (inactive)
79 | Cc1ccc2[nH]c(=O)c(CNC(C)C)cc2c1 | 11.4% (inactive)
80 | O=C(O)c1cc(-c2ccco2)nc2ccccc12 | 5.44% (inactive)
81 | O=C(O)C(Cc1ccccc1)N1C(=O)/C(=C/c2ccccc2)SC1=S (centres undefined) | 18.4% (inactive)
82 | O=C(C(=O)N1CCN(c2cccc(Cl)c2)CC1)c1c[nH]c2ccccc12 | 2.96% (inactive)
83 | Cc1ccc(C(=O)C(OC(=O)c2cnccn2)c2ccccc2)cc1 (centres undefined) | 1.17% (inactive)
84 | Cc1ccc(C)c(CS(=O)(=O)c2cn(CC(=O)N3CCC(C)CC3)c3ccccc23)c1 | 9.18% (inactive)
85 | Oc1[nH]c2ccccc2c1/C=N/N1CCCCC1 | -0.99% (inactive)
86 | CCCCc1nc(Cl)c(C#N)c2c1CSC(C)(C)C2 | 0.12% (inactive)
87 | COc1ccc([N+](=O)[O-])cc1NC(=O)c1cc(C)c(C)o1 | 8.9% (inactive)
88 | Cc1nc(CNC(=O)c2cc(COc3ccc(F)cc3Cl)on2)cs1 | 3.28% (inactive)
89 | O=C(Nc1nc2nc(-c3ccccc3)cc(=O)n2[nH]1)c1ccccc1 | -0.35% (inactive)
90 | Cc1ccc(/C=C(\CCC(=O)O)c2nc3ccccc3s2)cc1[N+](=O)[O-] | 15.5% (inactive)
91 | CCCc1n(CC(O)COCc2ccccc2)c2ccccc2[n+]1C (centres undefined) | 6.5% (inactive)
92 | COc1ccc(C(=O)c2c(C)oc3ccc(O)c(CN4CCOCC4)c23)cc1 | 1.06% (inactive)
93 | COc1ccc(/C=N/N2C(=O)CSC2=S)cc1 | 10.4% (inactive)
94 | N#Cc1cc(C(=O)c2cc(F)ccc2O)cn(Cc2ccccc2)c1=O | 7.68% (inactive)
